Measurements as given in the supplement of paper PMC6992640.
± gives the standard deviation of the averaged measurements.

Experiments:
Experiment in all cases: cell viability (% of vehicle); higher = less cytotoxic
Conditions in all cases: 10 µM; 72 h
HCI01 = system: HCI01 (cells of a triple-negative basal-like breast cancer xenograft)
HCI03 = system: HCI03 (cells of an ER-positive luminal breast cancer xenograft)
HCI09 = system: HCI09 (cells of a triple-negative luminal androgen receptor type breast cancer xenograft)
HCI11 = system: HCI11 (cells of an ER-positive luminal breast cancer xenograft)
HCI16 = system: HCI16 (cells of a triple-negative basal-like breast cancer xenograft)
UCD52 = system: UCD52 (cells of a triple-negative basal-like breast cancer xenograft)
WHIM2 = system: WHIM2 (cells of a triple-negative basal-like breast cancer xenograft)
WHIM30 = system: WHIM30 (cells of a triple-negative basal-like breast cancer xenograft)
HCI13 = system: HCI13 (cells of an ER-positive luminal breast cancer xenograft)
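Also: PDX cells carrying CMV promoter-driven luciferase, viability read as total photon flux per second by IVIS imaging following D-luciferin, vehicle control 0.1% DMSO.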

| Structure (SMILES) | cell viability (HCI01) | cell viability (HCI03) | cell viability (HCI09) | cell viability (HCI11) | cell viability (HCI16) | cell viability (UCD52) | cell viability (WHIM2) | cell viability (WHIM30) | cell viability (HCI13) |
| --- | --- | --- | --- | --- | --- | --- | --- | --- | --- |
| C#C[C@]1(O)CC[C@H]2[C@@H]3CCC4=CC(=O)CC[C@@H]4[C@H]3C(=C)C[C@@]21CC [Etonogestrel] | 109 ± 47 | 135 | 102 ± 13 | 86.3 | 145 | 116 ± 14 | 112 ± 30 | 146 ± 16 |  |
| O=C(CCCN1CCN(c2ccccn2)CC1)c1ccc(F)cc1 [Azaperone] | 119 ± 25 | 114 | 96.7 ± 2.1 | 121 | 151 | 66.9 ± 13 | 98.3 ± 4.7 | 85.8 ± 2.8 |  |
| CCCC1O[C@@H]2C[C@H]3[C@@H]4CCC5=CC(=O)C=C[C@]5(C)[C@H]4[C@@H](O)C[C@]3(C)[C@]2(C(=O)CO)O1 (some centres undefined) [Budesonide] | 113 ± 30 | 102 | 164 ± 40 | 140 | 173 | 141 ± 9.5 | 74.4 ± 20 |  |  |
| Cc1cc(Nc2cc(CN3CCOCC3)c3nc(C)c(Cc4ccc(Cl)cc4F)n3n2)n[nH]1 | 142 ± 56 | 116 | 64.3 ± 15 | 196 | 199 | 103 ± 19 |  |  |  |
| CCC1OC(=O)C(C)C(OC2CC(C)(OC)C(O)C(C)O2)C(C)C(OC2OC(C)CC(N(C)C)C2O)C(C)(O)CC(C)CN(C)C(C)C(O)C1(C)O (centres undefined) [Azithromycin] | 145 ± 30 | 137 | 116 ± 5.9 | 121 | 124 | 105 ± 26 | 114.9 ± 1.1 | 119 ± 24 |  |
| O=C(Nc1cccc2c(=O)cc(-c3nn[nH]n3)oc12)c1ccc(OCCCCc2ccccc2)cc1 [Pranlukast] | 96.3 ± 9.7 | 97.5 | 64 ± 5.3 | 101 | 147 | 102 ± 2.1 | 65.3 ± 11 | 152 ± 11 |  |
| CCC(=O)OC1(C(=O)CCl)C(C)CC2C3CCC4=CC(=O)C=CC4(C)C3(F)C(O)CC21C (centres undefined) [Clobetasol propionate] | 116 ± 22 | 125 | 116 ± 54 | 132 | 196 | 142 ± 10 | 91 ± 25 |  |  |
| NCC(O)c1ccc(O)c(O)c1.O.O=C(O)C(O)C(O)C(=O)O (centres undefined) [Noradrenaline bitartrate monohydrate] | 86.8 ± 21 | 152 | 133 ± 34 | 124 | 160 | 142 ± 4.8 | 73 ± 14 |  |  |
| NCCc1cnc[nH]1.O=P(O)(O)O.O=P(O)(O)O [Histamine Phosphate] | 117 ± 18 | 117 | 95.2 ± 15 | 98.4 | 131 | 99.9 ± 17 | 98.8 ± 4.3 | 149 ± 14 |  |
| O=C(Nc1c(Cl)cncc1Cl)c1ccc(OC(F)F)c(OCC2CC2)c1 [Roflumilast] | 150 ± 8.4 | 145 | 118 ± 55 | 124 | 196 | 119 ± 10 | 104 ± 15 | 151 ± 5.7 |  |
| Cl.O=C1NCC2(CCN(CCc3ccccc3)CC2)O1 [Fenspiride HCl] | 118 ± 42 | 126 | 101 ± 14 | 98.4 | 104 | 99.1 ± 6.4 | 98.1 ± 4.1 | 93.8 ± 14 |  |
| CC12CCC3c4ccc(O)cc4CCC3C1CCC2O (centres undefined) [Estradiol] | 99.8 ± 4.7 | 111 | 91.4 ± 4.4 | 93 | 91.4 | 85.9 ± 4.8 | 108 ± 28 | 74.2 ± 6.9 |  |
| C=CCNC1=C2CC(C)CC(OC)C(O)C(C)C=C(C)C(OC(N)=O)C(OC)C=CC=C(C)C(=O)NC(=CC1=O)C2=O (centres undefined) | 105 ± 37 | 57.1 | 26.7 ± 0.77 | 72.5 | 106 | 91.6 ± 5.4 | 63.25 ± 0.14 | 85.1 ± 8.4 |  |
| CC12CCC3c4ccc(O)cc4CCC3C1CCC2=O (centres undefined) [Estrone] | 99.5 ± 6.1 | 112 | 97.3 ± 9.7 | 102 | 89.5 | 87.3 ± 6.6 | 113 ± 22 | 153 ± 14 |  |
| C#CC1(O)CCC2C3CCc4cc(O)ccc4C3CCC21C (centres undefined) [Ethinyl Estradiol] | 107 ± 7.8 | 119 | 103 ± 15 | 102 | 93.3 | 84 ± 3.5 | 107 ± 25 | 109 ± 21 |  |
| COc1ccccc1OCC(O)CO (centres undefined) [Guaifensin] | 108 ± 4.8 | 131 | 112 ± 21 | 102 | 117 | 91.7 ± 1 | 95 ± 18 | 141 ± 10 |  |
| O=NN(CCCl)C(=O)NCCCl [Carmustine] | 106 ± 24 | 166 | 99.9 ± 62 | 83.9 |  | 116 ± 5.4 | 96.23 ± 0.26 | 123 ± 8.1 | 134 ± 22 |
| CC(NCCc1ccc(O)cc1)C(O)c1ccc(O)cc1.Cl (centres undefined) [Ritodrine HCl] | 111 ± 11 | 116 | 101 ± 21 | 106 | 111 | 86.3 ± 4.5 | 97.8 ± 37 | 111 ± 4.8 |  |
| Cl.O=C(CCCN1CCC(O)(c2ccc(Cl)cc2)CC1)c1ccc(F)cc1 [Haloperidol hydrochloride] | 114 ± 14 | 99.6 | 103 ± 31 | 106 | 127 | 63.4 ± 4.9 | 114 ± 6.5 | 60.2 ± 8.8 |  |
| CC(=O)O[C@@]12CO[C@@H]1C[C@H](O)[C@@]1(C)C(=O)[C@H](O)C3=C(C)[C@@H](OC(=O)[C@H](O)[C@@H](NC(=O)OC(C)(C)C)c4ccccc4)C[C@@](O)([C@@H](OC(=O)c4ccccc4)[C@H]21)C3(C)C [Docetaxel] | 154 ± 26 | 106 | 99.9 ± 18 | 124 |  | 82 ± 10 | 96.3 ± 7.4 | 134 ± 5.3 | 116 ± 22 |
| Cl.N=C(N=C(N)N)N1CCOCC1 [Moroxydine HCl] | 91.5 ± 36 | 114 | 92.5 ± 3.5 | 89.2 | 138 | 87.98 ± 0.46 | 70.25 ± 0.58 | 164.7 ± 0.024 |  |
| C#CC1(O)CCC2C3CCc4cc(OC)ccc4C3CCC21C (centres undefined) [Mestranol] | 131 ± 12 | 136 | 94.681 ± 0.043 | 106 | 104 | 71.2 ± 21 | 159 ± 12 | 121.2 ± 0.15 |  |
| N=C(N)NCCCC[C@@H]1NC(=O)CCSSC[C@@H](C(N)=O)NC(=O)[C@@H]2CCCN2C(=O)[C@H](Cc2c[nH]c3ccccc23)NC(=O)[C@H](CC(=O)O)NC(=O)CNC1=O [Eptifibatide] | 101 ± 25 | 148 | 120 ± 79 | 93.4 | 194 | 123 ± 15 | 101 ± 13 | 138 ± 4.8 |  |
